Screening results: PubChem, several laboratories
An excerpt weighted towards active compounds, which were near 2.9% of everything screened.
dFosB activator – activators of delta FosB homodimer, primary screen, biochemical, fluorescence polarization, TAMRA-CDK5 oligo, single point | Protein FosB (Mus musculus), P13346 | purified delta FosB; percent of positive-control signal above neutral wells | activation, % at 25 µM | 340,000 tested, 0.99% active | AID 493131, 2011;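 active = mean activation above about 17%, with every replicate also reaching it, limit read from the data, passing the limit was not always enough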
Target sequence (P13346 whole entry, looked up): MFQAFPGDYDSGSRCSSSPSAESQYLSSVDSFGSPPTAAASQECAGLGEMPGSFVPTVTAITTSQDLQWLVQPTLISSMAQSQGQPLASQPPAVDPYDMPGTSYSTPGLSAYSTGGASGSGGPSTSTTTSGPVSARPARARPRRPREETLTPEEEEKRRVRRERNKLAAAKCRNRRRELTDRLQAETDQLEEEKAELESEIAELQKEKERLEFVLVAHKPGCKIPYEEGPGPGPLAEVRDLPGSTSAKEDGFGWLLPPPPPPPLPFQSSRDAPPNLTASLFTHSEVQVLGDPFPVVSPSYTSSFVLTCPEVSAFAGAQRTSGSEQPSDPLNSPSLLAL
MEKK3 PB1 HTS – modulators of MEKK3-MEK5 PB1 binding, primary screen, biochemical, wildtype MEKK3, multiplex bead flow cytometry, Alexa488-MEK5. bead-based flow cytometry, Alexa488-MEK5 binding to MEKK3; actives lie on both sides; 0 = blocked by unlabeled MEK5, 100 = vehicle. AID 1529, 2009. binding response (% of control), % at 10 µM. 290,000 tested, 1.4% active. Mitogen-activated protein kinase kinase kinase 3 (Homo sapiens), Q99759;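 active = binding response more than 3 SD above or below the average of its plate-row segment, actives on both sides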;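 note: Alexa488 bead fluorescence after subtracting the streptavidin-only scavenger bead signal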
MEKK2 mut-MEK5 – MEK5 binding signal on mutant MEKK2 PB1, primary screen, biochemical, multiplex bead flow cytometry, Alexa488-MEK5; Alexa488-MEK5 binding to MEKK2 mutant; percent response, % at 10 µM; 290,000 tested, 0.35% active; AID 1530, 2009; in the data active = percent response above about 24%, passing the limit was not always enough
MEKK2wt PB1 HTS – modulators of MEK5 binding to wildtype MEKK2, primary screen, biochemical, multiplex bead flow cytometry, Alexa488-MEK5; Mitogen-activated protein kinase kinase kinase 2 (Homo sapiens), Q9Y2U5; AID 1531, 2009; binding response (% of control), % at 10 µM; Alexa488-MEK5 binding to MEKK2 WT; actives lie on both sides; 290,000 tested, 1.1% active; in the data active = binding response below about 67% or above about 130%
FID counter – compounds displacing fluorescent DNA intercalator, primary screen, artefact control for HCV NS3 helicase inhibitor project, biochemical, FID fluorescence | DNA fluorescent intercalator displacement | inhibition, % at 7.9 µM | 290,000 tested, 0.17% active; in the data active = inhibition above about 37%;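 note: higher means more ethidium bromide displaced from hairpin DNA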
MEKK2wt confirm – modulators of MEK5 binding to wildtype MEKK2, confirmation, biochemical, single concentration, multiplex bead flow cytometry. binding response (% of control), % at 10 µM. 5,900 tested, 2.4% active. shares compounds with MEKK3 PB1 HTS. Alexa488-MEK5 binding to MEKK2 WT; actives lie on both sides; in the data active = binding response below about 16% or above about 210%; inactive = in between
MEKK2mut confirm – mutant MEKK2 PB1-MEK5 binding signal retest – biochemical, single concentration, multiplex bead flow cytometry, confirmation; shares compounds with MEKK3 PB1 HTS; Alexa488-MEK5 binding to MEKK2 mutant; percent response, % at 10 µM; 5,900 tested, 2% active; AID 1893, 2009; in the data active = percent response mostly above about 71%, no sharp cut-off; inactive = mostly below about 38%;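 note: higher means compound restores mutant binding toward wildtype level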
MEKK3-MEK5 inh – MEKK3 wild-type PB1 binding to MEK5, inhibitors, confirmation, biochemical, bead multiplex flow cytometry, single concentration, wildtype; shares compounds with MEKK3 PB1 HTS; Alexa488-MEK5 binding to MEKK3; hits give low values; binding response (% of control), % at 10 µM; 5,900 tested, 1.8% active;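 active = binding response below 72% of control, or above a set upper limit, though filed actives all read lower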;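 note: lower values mean stronger disruption of MEK5 binding to MEKK3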
A number is an active result; – = inactive; · = no result given; + = active, no number; [ ] = another dose, or the depositor's remark.

SMILES	dFosB activator	MEKK3 PB1 HTS	MEKK2 mut-MEK5	MEKK2wt PB1 HTS	FID counter	MEKK2wt confirm	MEKK2mut confirm	MEKK3-MEK5 inh
COc1ccc(CNC(=O)C(c2ccncc2)N(C(=O)Cc2cccs2)c2ccc(C)cc2)cc1 (stereo unspecified)	–	81.0[inhibitor]	–	–	–	–	–	–
Cc1oc(-c2ccc(Cl)cc2)cc1C(=O)NC1CCN(Cc2ccccc2)CC1	·	–	–	175	–	–	–	–
CCN(CCn1cccn1)C(=O)CCc1nnc(CCCc2ccccc2)o1	–	131	+	151	–	–	–	–
COc1ccccc1C(=O)NCCSCc1c(F)cccc1Cl	–	–	–	–	–	·	·	·
Cc1nn(C)c(Nc2ccc(Br)cc2)c1Br	–	–	271.0	·	–	–	–	–
CC(C)=Cc1oc2ccc([N+](=O)[O-])cc2c1N1CC(C)OC(C)C1 (stereo unspecified)	–	–	–	–	–	·	·	·
CCOc1ccc(NC(=O)COC(=O)C2CC2C)cc1 (stereo unspecified)	–	·	·	·	·	·	·	·
O=C(Nc1ccccc1)c1cccc(N2C(=O)C3C4C=CC(C5CC45)C3C2=O)c1 (stereo unspecified)	–	–	–	–	–	·	·	·
S=C(Nc1ccccc1Cl)NC1CCN(Cc2ccccc2)CC1	–	69[inhibitor]	–	–	–	–	–	–
CCc1ccc2c(c1)c1nnc(NN)nc1n2CC	–	164.0	–	–	–	–	–	–
O=C(COC(=O)c1cccc(S(=O)(=O)N2CCCCC2)c1)NC1CCCCC1	–	·	·	·	·	·	·	·
CS(=O)(=O)c1ccc2nc(NC(=O)c3cccc([N+](=O)[O-])c3)sc2c1	–	–	–	–	–	·	·	·
O=C(NCCNC(=O)c1ccco1)c1ccco1	–	–	–	–	–	·	·	·
COC(=O)c1cc(OC)c(OC)cc1NC(=O)Cc1cccs1	–	5.0[inhibitor]	–	7.0[inhibitor]	–	–	–	–
COc1ccc(C(=O)CSc2n[nH]c(C)n2)cc1[N+](=O)[O-]	–	46.0[inhibitor]	–	–	–	–	–	–
Cc1occc1-c1nnc(SCC(=O)Nc2ccc(F)cc2)n1Cc1ccccc1	–	2.0[inhibitor]	–	2.0[inhibitor]	–	–	–	–
CC(C(=O)NC1CCCC1)N1CCN(Cc2ccccc2)CC1 (stereo unspecified)	–	140	–	–	–	–	–	–
Cc1nc(N)sc1-c1csc(Nc2ncccn2)n1	–	35.0[inhibitor]	–	–	–	–	–	43.0
COc1ccccc1-c1ccc(Nc2cccc(C(F)(F)F)c2)nn1	–	–	–	–	–	·	·	·
COc1ccc(OC)c(NC(=S)NCCSc2ccc(C)cc2)c1	–	142.0	–	–	–	–	–	–
COc1ccc(CCN2C(=O)CCC2(C)C(=O)NC2CCCC2)cc1OC (stereo unspecified)	–	35.0[inhibitor]	–	45.0[inhibitor]	–	–	–	–
Cc1cc(OCC(=O)NC(Cc2ccc(Cl)cc2)C(=O)O)c2c(C)c(C)c(=O)oc2c1 (stereo unspecified)	–	–	–	–	–	·	·	·
COc1ccc(Cc2nnc(NC(=O)Nc3ccccc3)s2)cc1OC	–	–	–	–	–	·	·	·
Cc1nc(SCC(=O)N(CC(C)C)C2CCS(=O)(=O)C2)c2c(C)c(C)sc2n1 (stereo unspecified)	–	·	·	·	·	·	·	·
CC(C)(CO)N1CCN(C(=S)Nc2ccccc2)CC1	–	–	–	–	–	·	·	·
CCN(CC)C(=O)CCCC(=O)N(CC)CC	–	–	–	–	–	·	·	·
O=C(OC(C(=O)NC1CCCCC1)c1ccc(C(F)(F)F)cc1)c1ccco1 (stereo unspecified)	–	·	·	·	·	·	·	·
